# Where a name gives a salt, the structure may show the parent alone. Values without a mark were called inactive.
# Test system: Plasmodium falciparum NF54/iGP1_RE9H ulg8 stage V gametocytes
# Assay: gametocyte viability (luciferase signal relative to DMSO control) (% of DMSO control); higher = less gametocytocidal activity, active = 50 or less
# Details: exposure time: 72 h
# Procedure: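 Synchronous P. falciparum NF54/iGP1_RE9H ulg8 mature stage V gametocytes (day 12) were exposed to Cayman Epigenetics Screening Library compounds at 10 µM or 1 µM for 72 h at 37 °C. Viability was read as RE9H luciferase bioluminescence, normalised to DMSO plate controls (100%); 50 µM methylene blue was the positive control.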
Compound,gametocyte viability (concentration: 1 µM),gametocyte viability (concentration: 10 µM)
O=c1oc2c(O)c(O)cc3c(=O)oc4c(O)c(O)cc1c4c23 [Ellagic Acid],101,95.3
COc1ccc(S(=O)(=O)ON=C2C=C(C)C(=O)C(C)=C2)cc1,87.3,43.2 (active)
CN(C)Cc1c(C(=O)NCCOc2ccc(C(=O)NO)cc2)oc2ccccc12,65.8,59
Nc1ccc(S(=O)(=O)NCCc2ccccc2)cc1,84.2,86.3
Cc1ccc(NC(=O)CCCCCC(=O)Nc2ccccc2N)cc1 [Pimelic Diphenylamide 106],86.8,89
COc1cc2c(NC3CCN(C4CCCCC4)CC3)nc(N3CCCN(C(C)C)CC3)nc2cc1OCCCN1CCCCC1,75.5,13.4 (active)
COC(=O)/C=C/C(=O)N(O)CCCCNCc1ccc(COC(=O)Nc2cccc3ccccc23)cc1 [Methylstat (hydrate)],89.4,32 (active)
CCCCOc1ccc(CC(=O)NO)cc1 [Bufexamac],85,94.8
O=C(CCCCCCC(=O)Nc1ccccc1)NO,86.4,56.2
Cc1ccc(-n2sc3ccccc3c2=O)cc1,90.8,59.8
O=C(NO)c1ccc(CC(=O)N(CCO)c2ccccc2)cc1,88.9,93.5
CCn1c2ccccc2c2cc(CNCc3ccccc3OC)ccc21 [HLCL-61 (hydrochloride)],85,94
Nc1cc(F)ccc1NC(=O)c1ccc(CNC(=O)/C=C/c2cccnc2)cc1 [Chidamide],92.7,93.4
CCCCc1nc2cc(/C=C/C(=O)NO)ccc2n1CCN(CC)CC,76.9,62.4
O=C([C@@H](Cc1cccc(C(F)(F)F)c1)NS(=O)(=O)c1cc(F)c2c(c1)CCNC2)N1CCCC1 [(R)-PFI-2 (hydrochloride)],85.2,77.8
O=Nc1ccc(O)c2ncccc12 [5-Nitroso-8-quinolinol],88.4,11.5 (active)
Cn1cc(C(=O)Nc2ccc3c(c2)OCCO3)c2ccccc2c1=O,82.7,79.9
CC(=O)SCC(=O)c1ccc(NS(=O)(=O)c2ccc(OCCCN(C)C)cc2)nc1,83.8,85.4
Cc1cc(Nc2ccc(NC(=O)c3ccc(Nc4ccnc5ccccc45)cc3)cc2)nc(N)n1,31.4 (active),2.18 (active)
CCOC(=O)Nc1cc(-c2ccc(C)c(NS(C)(=O)=O)c2)nn2c(C)nnc12 [Bromosporine],86.5,83.1
Oc1cc(O)cc(/C=C/c2ccc(Br)cc2)c1 [4'-bromo-Resveratrol],51.7,6.07 (active)
COc1cc2nc(N3CCCN(C)CC3)nc(NC3CCN(Cc4ccccc4)CC3)c2cc1OC,71,23.3 (active)
CC(C)(C)c1ccc(C(=O)NC(=S)Nc2ccc(N)cc2)cc1 [Tenovin-3],92.2,79.2

Compound,gametocyte viability (concentration: 1 µM),gametocyte viability (concentration: 10 µM)
CCCC(CCC)C(=O)O [Valproic Acid (sodium salt)],86.9,86.4
O=C(CCCCCCSc1ccc2ccccc2c1)NO,84.8,84.6
Nc1ncn([C@@H]2O[C@H](CO)[C@@H](O)[C@H]2O)c(=O)n1 [5-Azacytidine],89,90.8
COc1nnc2ccc(N3CCC(c4ccc(OCCN5CCN(C)C(=O)[C@H]5C)cc4)CC3)nn12,93.3,90.3
CCOC(=O)NCCCC(=O)NCCc1ccccc1,89.7,94.3
CC(C(=O)Nc1cccc(/N=C/c2c(O)ccc3ccccc23)c1)c1ccccc1 (stereo unspecified) [Salermide],88.8,88.4
COc1cc(C#N)ccc1S(=O)(=O)Nc1ccc2c(c1)cc(C)c(=O)n2C,86.6,91.4
CCC(=O)N1CCOc2c(cc(-c3ccc(OC)c(OC)c3)cc2OC[C@H]2CCCN(C)C2)C1 [I-CBP112 (hydrochloride)],84.5,86.9
Clc1ccc(-c2csc(NN=C3CCCC3)n2)cc1 [CPTH2 (hydrochloride)],98.4,83.9
O=C(CCCCCCC(=O)Nc1cccnc1)NO [Pyroxamide],90.7,63.8
CN(C)Cc1ccc(S(=O)(=O)n2ccc(/C=C/C(=O)NO)c2)cc1 [Resminostat (hydrochloride)],94.8,77.8
CN1CCN(c2ccc(-c3cccc(CN4CCOCC4)c3)cc2NC(=O)c2c[nH]c(=O)cc2C(F)(F)F)CC1,89.4,94.1
O=C(Cc1ccccc1)Nc1ccc2oc(-c3ccc(Cl)cc3Cl)nc2c1,80.3,51.9
CCC(CC)(NC(=O)C(C)C)C(=O)N[C@@H](CCCN=C(N)N)C(=O)NC1(C(=O)NC(c2ccc(F)cc2)c2ccc(F)cc2)CCCC1,82.6,82.6
N[C@H]1CC[C@H](N[C@@H]2C[C@H]2c2ccccc2)CC1,74.5,70.7
CCOC(=O)NNc1nncc2ccccc12 [Todralazine (hydrochloride)],89.5,89.1
C#CCC(CCCCCC)C(=O)O (stereo unspecified) [2-hexyl-4-Pentynoic Acid],89.2,95.4
O=C(O)CNC(=O)C(=O)O [N-Oxalylglycine],87.3,85.3
N[C@H]1C[C@@H]1c1ccc(-c2cccc(O)c2)cc1,92.2,79.4
Nc1cc(F)ccc1NC(=O)/C=C/c1cnn(C/C=C/c2ccccc2)c1,98,91.8
O=C(NCc1ccccc1)c1c(/N=C/c2c(O)ccc3ccccc23)sc2c1CCCC2,103,94.2
O=C(O)CC[C@H](O)C(=O)O [L-α-Hydroxyglutaric Acid (sodium salt)],92.7,86.7
CC(=O)Nc1ccc(NC(=S)NC(=O)c2ccc(C(C)(C)C)cc2)cc1 [Tenovin-1],81.3,81.9

Compound,gametocyte viability (concentration: 1 µM),gametocyte viability (concentration: 10 µM)
COc1cc(OC)c2c(=O)[nH]c(-c3cc(C)c(OCCO)c(C)c3)nc2c1,94.1,92.5
Cc1cc(C)cc(C(=O)NOCCCCCC(=O)NO)c1,92.1,64.9
Nc1ncnc2c1ncn2[C@@H]1O[C@H](C[C@@H](N)CC[C@H](N)C(=O)O)[C@@H](O)[C@H]1O [Sinefungin],88.5,85.6
CCN(c1cc(-c2ccc(CN3CCOCC3)cc2)cc(C(=O)NCc2c(C)cc(C)[nH]c2=O)c1C)C1CCOCC1,95.1,93
CCOC(=O)C1=CN(Cc2ccccc2)C=C(C(=O)OCC)C1c1ccccc1,80.7,77.6
Nc1ccccc1NC(=O)CCCCCC(=O)Nc1ccccc1,88.7,96.1
CN(C)c1ccc(C(=O)NCCCCCC(=O)NO)cc1,76.2,52
"CC(=O)OCC1OC(n2cnc(N)nc2=O)C(OC(C)=O)C1OC(C)=O (stereo unspecified) [2',3',5'-triacetyl-5-Azacytidine]",87.3,85.8
O=C1CCc2c(ccc3ccccc23)O1 [Splitomicin],86.2,80.9
CCCCNNC(=O)c1ccc(Br)cc1,84,56.1
O=C(Nc1cccc(Br)c1)c1cccc(S(=O)(=O)N2CCCCCC2)c1,85.8,69.8
O=C(/C=C/C#Cc1cccc(NS(=O)(=O)c2ccccc2)c1)NO [Oxamflatin],101,168
CN=C(NC)NCCCNCCCNCCCNC(=NC)NC [Lysine-specific Demethylase Inhibitor (1C) (hydrochloride)],85.5,81.1
CCCCCCCCOC(=O)C(O)CCC(=O)O (stereo not drawn) [Octyl-α-hydroxyglutarate],92.4,95.4
CNCCN1CCC(OCc2ccccc2)CC1 [MS049 (hydrochloride)],84.2,79.7
Cn1cc(CCn2cnc(-c3cnn(C)c3)c2-c2ccc(C#N)cc2)cn1,91.3,89.1
CN(C)CCCNC(=O)c1ccc(-c2cc(O)c3ncccc3c2)cc1,85.2,49.8 (active)
Nc1ccccc1NC(=O)c1ccc(CNC(=O)OCc2cccnc2)cc1,83.8,88
O=C(NC[C@H](O)CN1CCc2ccccc2C1)c1cc(NC2COC2)ncn1,90,89.1
O=C1C(=Cc2cccnc2)C(=O)c2ccccc21,79.2,80.2
C/C(=N\NC(=O)c1cccc(S(=O)(=O)N2CCOCC2)c1)c1cc(Cl)ccc1O,89.1,85.8
Cc1noc(C)c1-c1ccc(-c2nc3cnccn3c2NC(C)(C)C)cc1,84.1,64.8
